Measurements published in the supplement of paper PMC11732987, “Enantioselective OTUD7B fragment discovery through chemoproteomics screening and high-throughput optimisation” (Communications Chemistry, 2025).

Legend:
Test in all cases: log2 ratio of Biotin-Ahx-Ub-VS probe labelling (fragment/DMSO); higher = less target engagement (more negative = stronger competition), active = hit call of the paper (q ≤ 0.05, log2 ratio ≤ -1)
Conditions in all cases: compound concentration: 200 uM; treatment time: 3 h
[1] = molecular target: T1, USP42 (UniProt Q9H9J4)
T1 sequence (whole entry): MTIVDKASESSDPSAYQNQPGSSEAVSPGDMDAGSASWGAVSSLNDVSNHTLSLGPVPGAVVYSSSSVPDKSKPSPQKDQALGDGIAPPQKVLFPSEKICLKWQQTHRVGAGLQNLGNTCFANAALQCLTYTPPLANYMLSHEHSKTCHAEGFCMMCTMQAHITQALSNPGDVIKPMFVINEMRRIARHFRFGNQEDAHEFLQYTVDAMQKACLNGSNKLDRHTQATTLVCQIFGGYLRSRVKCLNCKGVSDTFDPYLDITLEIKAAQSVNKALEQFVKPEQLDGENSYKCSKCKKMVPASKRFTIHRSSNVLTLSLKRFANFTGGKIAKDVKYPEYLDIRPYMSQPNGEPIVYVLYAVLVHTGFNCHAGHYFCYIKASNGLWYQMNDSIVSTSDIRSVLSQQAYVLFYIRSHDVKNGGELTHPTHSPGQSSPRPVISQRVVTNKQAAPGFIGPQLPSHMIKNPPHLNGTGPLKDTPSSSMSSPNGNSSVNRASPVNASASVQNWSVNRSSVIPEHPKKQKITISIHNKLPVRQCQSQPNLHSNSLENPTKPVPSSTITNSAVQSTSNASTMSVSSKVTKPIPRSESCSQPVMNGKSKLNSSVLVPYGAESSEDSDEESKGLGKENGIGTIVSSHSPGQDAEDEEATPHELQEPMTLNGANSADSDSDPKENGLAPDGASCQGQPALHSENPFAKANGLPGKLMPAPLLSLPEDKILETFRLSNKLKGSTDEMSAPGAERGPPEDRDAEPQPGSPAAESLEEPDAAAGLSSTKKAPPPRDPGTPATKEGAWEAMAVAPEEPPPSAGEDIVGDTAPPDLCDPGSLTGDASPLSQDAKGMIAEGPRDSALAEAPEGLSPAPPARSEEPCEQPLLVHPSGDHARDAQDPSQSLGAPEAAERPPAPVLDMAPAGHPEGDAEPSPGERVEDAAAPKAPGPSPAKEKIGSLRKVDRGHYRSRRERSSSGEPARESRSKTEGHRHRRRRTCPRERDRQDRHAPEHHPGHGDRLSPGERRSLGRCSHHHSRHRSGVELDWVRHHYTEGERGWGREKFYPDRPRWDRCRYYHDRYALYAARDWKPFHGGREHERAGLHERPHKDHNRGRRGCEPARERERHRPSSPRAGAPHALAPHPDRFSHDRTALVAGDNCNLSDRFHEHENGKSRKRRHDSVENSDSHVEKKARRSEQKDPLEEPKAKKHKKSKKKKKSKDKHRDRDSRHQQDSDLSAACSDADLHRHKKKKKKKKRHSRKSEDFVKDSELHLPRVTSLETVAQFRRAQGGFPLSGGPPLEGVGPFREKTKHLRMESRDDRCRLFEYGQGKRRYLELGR
In short: (§1)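 Fragment (200 µM) or vehicle was incubated for 3 h with triplicate HEK293T lysate samples of 495 µg, which were then treated with Biotin-Ahx-Ub-VS at 0.5 µM final for 1 h. Labelled DUBs were enriched on NeutrAvidin, digested with LysC and trypsin, and analysed by diaPASEF LC-MS/MS. Values are average log2 fragment/vehicle ratios from an unpaired t-test on global-median-normalised Spectronaut label-free quantities, using proteins with ≥2 unique peptides.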

[2] = molecular target: USP46 (UniProt P62068)
In short: as §1

[3] = molecular target: T2, USP47 (UniProt Q96K76)
T2 sequence (whole entry): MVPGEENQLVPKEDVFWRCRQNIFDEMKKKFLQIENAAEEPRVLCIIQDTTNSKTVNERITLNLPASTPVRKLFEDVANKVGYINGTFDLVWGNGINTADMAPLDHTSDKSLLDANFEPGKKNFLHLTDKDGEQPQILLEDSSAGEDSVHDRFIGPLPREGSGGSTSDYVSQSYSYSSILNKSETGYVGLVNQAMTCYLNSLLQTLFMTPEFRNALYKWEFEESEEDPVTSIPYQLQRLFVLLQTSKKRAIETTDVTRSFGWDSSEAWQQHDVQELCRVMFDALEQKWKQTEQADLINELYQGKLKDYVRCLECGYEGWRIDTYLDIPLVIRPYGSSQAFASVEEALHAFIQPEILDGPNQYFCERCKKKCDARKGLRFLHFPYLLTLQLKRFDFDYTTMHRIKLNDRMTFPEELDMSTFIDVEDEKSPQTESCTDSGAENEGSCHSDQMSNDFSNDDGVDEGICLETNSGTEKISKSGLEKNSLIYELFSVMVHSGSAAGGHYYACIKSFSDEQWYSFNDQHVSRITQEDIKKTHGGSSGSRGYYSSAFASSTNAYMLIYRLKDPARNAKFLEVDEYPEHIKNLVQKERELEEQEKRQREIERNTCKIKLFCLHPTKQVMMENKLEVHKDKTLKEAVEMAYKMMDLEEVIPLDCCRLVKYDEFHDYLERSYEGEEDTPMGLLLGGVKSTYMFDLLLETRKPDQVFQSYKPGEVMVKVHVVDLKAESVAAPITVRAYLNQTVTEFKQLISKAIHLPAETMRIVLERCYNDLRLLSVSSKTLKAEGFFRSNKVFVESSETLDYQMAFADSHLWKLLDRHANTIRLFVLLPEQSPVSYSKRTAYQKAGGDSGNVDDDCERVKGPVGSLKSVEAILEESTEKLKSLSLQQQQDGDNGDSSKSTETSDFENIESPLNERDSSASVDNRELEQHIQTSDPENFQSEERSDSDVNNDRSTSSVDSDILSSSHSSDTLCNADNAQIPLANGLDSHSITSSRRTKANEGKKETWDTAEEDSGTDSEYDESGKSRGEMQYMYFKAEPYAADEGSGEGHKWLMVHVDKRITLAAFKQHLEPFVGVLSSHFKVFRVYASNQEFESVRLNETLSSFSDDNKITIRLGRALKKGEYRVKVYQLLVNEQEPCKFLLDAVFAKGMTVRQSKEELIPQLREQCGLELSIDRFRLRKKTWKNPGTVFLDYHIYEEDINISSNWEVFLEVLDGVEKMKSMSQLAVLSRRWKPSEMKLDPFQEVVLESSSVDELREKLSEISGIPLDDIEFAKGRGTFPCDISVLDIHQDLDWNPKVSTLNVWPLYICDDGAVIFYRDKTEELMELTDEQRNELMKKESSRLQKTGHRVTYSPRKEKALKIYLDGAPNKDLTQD
In short: as §1

[4] = molecular target: T3, USP48 (UniProt Q86UV5)
T3 sequence (whole entry): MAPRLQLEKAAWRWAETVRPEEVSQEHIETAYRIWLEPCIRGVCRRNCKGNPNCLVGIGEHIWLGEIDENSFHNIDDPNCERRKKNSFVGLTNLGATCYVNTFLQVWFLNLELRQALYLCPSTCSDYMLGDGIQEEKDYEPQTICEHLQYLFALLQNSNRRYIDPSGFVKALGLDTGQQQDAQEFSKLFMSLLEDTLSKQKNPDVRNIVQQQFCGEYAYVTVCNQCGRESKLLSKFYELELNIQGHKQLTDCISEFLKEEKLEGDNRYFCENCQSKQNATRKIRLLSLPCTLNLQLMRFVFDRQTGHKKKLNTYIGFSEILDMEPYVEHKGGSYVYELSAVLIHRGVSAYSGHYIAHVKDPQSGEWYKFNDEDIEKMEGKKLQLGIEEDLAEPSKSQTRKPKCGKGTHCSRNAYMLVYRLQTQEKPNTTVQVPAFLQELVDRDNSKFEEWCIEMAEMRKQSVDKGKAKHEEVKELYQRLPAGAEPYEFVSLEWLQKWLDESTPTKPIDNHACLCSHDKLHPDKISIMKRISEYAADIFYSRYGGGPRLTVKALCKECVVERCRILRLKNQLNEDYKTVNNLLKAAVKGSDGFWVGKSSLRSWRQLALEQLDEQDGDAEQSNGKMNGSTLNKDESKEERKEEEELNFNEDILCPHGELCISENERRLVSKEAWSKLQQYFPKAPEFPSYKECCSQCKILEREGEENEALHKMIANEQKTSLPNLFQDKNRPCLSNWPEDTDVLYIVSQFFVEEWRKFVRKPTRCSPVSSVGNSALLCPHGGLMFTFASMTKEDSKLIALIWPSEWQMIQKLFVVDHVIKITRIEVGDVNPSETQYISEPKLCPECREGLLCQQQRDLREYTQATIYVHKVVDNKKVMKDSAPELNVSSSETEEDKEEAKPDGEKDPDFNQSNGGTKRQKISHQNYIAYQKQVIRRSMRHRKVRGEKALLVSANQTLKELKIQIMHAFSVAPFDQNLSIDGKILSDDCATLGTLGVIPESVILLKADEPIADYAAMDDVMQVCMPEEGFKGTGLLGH
In short: as §1

[5] = molecular target: T4, USP5 (UniProt P45974)
T4 sequence (whole entry): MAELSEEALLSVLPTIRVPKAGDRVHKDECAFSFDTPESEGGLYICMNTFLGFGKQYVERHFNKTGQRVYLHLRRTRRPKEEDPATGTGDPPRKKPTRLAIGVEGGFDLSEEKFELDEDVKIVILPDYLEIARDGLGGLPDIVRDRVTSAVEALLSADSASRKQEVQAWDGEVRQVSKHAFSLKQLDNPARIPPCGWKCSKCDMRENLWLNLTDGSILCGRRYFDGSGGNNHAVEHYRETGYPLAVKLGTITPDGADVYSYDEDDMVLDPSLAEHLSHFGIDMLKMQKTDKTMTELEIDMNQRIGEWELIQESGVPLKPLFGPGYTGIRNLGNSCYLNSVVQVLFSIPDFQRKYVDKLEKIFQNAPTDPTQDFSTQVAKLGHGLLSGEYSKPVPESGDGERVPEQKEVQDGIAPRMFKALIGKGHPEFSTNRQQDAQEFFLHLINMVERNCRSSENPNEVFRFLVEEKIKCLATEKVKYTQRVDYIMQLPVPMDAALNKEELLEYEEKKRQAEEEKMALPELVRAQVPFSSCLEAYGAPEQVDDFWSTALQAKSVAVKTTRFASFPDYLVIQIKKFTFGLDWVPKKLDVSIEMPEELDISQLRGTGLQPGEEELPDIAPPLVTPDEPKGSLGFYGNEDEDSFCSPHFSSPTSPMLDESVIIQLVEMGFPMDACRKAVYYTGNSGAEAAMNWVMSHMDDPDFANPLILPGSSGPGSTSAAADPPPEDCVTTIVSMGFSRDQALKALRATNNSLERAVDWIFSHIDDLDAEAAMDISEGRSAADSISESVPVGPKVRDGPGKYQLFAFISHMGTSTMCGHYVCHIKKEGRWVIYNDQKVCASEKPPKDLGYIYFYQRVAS
In short: as §1

[6] = molecular target: USP54 (UniProt Q70EL1)
In short: as §1

[7] = molecular target: USP7 (UniProt Q93009)
In short: as §1

[8] = molecular target: T5, USP8 (UniProt P40818)
T5 sequence (whole entry): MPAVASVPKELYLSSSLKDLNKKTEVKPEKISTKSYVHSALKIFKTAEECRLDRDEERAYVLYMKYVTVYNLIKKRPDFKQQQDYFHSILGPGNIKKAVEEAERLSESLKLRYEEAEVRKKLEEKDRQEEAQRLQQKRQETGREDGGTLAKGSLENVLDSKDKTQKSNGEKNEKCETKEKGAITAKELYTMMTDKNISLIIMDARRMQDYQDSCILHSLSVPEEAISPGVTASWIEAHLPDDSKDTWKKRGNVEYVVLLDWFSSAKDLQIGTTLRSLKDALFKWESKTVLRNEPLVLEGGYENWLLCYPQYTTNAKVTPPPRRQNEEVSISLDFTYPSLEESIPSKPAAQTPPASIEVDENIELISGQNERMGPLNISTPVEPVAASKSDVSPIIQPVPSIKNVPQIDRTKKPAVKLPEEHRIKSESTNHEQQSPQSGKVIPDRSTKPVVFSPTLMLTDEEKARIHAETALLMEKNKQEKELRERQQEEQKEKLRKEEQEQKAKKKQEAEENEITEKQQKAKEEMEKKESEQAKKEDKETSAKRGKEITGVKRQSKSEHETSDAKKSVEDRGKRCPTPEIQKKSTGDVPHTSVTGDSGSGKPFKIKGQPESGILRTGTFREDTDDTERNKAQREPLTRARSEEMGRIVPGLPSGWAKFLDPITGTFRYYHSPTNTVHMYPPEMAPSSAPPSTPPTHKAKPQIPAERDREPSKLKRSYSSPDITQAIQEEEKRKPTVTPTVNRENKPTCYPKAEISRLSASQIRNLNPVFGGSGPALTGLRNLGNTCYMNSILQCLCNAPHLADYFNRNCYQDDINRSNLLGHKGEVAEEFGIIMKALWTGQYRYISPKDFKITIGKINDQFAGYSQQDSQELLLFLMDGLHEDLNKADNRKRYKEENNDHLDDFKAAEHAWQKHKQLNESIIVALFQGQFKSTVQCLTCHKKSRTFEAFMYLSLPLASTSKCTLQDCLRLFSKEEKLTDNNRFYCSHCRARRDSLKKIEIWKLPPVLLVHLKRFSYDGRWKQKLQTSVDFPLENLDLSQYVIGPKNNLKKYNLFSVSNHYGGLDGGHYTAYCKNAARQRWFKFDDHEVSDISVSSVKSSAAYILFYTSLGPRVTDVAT
In short: as §1

[9] = molecular target: USP9X (UniProt Q93008)
In short: as §1

[10] = molecular target: UniProt O00487
In short: as §1

Measured: log2 ratio of Biotin-Ahx-Ub-VS probe labelling

Sequence of USP46 (P62068 whole entry): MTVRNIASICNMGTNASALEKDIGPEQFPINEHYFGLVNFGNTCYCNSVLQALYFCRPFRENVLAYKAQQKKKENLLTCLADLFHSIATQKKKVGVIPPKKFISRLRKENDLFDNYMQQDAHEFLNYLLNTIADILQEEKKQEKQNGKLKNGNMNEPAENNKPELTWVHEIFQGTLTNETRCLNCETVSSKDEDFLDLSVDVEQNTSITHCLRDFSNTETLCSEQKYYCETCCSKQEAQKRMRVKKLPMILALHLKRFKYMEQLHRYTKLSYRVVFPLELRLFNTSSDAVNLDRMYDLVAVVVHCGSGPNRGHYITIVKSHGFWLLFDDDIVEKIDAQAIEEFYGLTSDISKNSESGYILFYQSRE
Sequence of UniProt O00487 (O00487 whole entry): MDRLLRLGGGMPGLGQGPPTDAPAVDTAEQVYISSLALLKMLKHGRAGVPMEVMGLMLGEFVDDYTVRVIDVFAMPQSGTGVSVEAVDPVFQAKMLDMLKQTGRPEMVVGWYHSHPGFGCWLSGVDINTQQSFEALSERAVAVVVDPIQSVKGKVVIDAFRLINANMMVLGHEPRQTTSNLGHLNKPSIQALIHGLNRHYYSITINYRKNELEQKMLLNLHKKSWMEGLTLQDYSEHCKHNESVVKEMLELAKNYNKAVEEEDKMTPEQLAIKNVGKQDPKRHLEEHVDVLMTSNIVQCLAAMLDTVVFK
Sequence of USP54 (Q70EL1 whole entry): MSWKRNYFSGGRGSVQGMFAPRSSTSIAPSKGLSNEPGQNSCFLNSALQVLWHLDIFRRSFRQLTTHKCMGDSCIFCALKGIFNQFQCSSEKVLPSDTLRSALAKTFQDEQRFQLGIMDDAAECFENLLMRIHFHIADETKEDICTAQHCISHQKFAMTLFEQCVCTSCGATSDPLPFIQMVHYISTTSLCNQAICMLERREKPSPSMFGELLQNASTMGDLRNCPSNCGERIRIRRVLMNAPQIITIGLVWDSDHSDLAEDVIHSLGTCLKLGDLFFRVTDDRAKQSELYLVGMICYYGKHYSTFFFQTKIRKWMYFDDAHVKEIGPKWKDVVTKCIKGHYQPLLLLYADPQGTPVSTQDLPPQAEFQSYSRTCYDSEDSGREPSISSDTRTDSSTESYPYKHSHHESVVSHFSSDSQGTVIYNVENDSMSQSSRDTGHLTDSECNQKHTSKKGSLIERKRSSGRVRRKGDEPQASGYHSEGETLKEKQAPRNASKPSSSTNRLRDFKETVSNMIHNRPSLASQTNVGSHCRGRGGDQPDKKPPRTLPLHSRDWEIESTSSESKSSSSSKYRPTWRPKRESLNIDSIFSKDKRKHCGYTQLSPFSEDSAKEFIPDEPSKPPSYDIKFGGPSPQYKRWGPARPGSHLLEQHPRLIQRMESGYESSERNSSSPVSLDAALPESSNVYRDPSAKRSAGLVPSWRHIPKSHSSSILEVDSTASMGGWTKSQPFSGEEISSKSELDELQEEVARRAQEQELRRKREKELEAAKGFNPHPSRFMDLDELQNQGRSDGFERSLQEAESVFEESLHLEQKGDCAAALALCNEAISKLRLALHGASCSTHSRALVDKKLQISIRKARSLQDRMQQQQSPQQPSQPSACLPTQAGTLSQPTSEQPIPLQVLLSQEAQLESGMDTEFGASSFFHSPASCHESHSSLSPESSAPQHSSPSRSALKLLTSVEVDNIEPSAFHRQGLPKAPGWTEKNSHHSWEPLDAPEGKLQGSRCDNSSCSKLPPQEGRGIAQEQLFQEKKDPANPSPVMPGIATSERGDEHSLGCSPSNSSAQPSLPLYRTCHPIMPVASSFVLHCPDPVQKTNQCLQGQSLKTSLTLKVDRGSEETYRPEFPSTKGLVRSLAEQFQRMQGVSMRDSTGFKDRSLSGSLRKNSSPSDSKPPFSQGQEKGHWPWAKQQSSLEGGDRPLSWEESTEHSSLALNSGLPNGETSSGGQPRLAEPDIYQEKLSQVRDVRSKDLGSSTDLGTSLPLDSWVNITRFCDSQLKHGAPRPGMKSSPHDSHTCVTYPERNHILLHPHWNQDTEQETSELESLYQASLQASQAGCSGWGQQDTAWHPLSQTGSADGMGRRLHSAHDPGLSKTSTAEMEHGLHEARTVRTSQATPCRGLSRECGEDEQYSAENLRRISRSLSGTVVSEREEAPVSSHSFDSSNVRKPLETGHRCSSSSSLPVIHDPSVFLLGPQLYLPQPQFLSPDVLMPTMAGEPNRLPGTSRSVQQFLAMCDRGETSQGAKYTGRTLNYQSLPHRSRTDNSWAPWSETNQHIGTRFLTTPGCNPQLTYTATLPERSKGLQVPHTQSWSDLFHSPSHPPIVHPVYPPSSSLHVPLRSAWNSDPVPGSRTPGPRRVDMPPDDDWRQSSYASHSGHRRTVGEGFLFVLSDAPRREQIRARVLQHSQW
Sequence of USP9X (Q93008 whole entry): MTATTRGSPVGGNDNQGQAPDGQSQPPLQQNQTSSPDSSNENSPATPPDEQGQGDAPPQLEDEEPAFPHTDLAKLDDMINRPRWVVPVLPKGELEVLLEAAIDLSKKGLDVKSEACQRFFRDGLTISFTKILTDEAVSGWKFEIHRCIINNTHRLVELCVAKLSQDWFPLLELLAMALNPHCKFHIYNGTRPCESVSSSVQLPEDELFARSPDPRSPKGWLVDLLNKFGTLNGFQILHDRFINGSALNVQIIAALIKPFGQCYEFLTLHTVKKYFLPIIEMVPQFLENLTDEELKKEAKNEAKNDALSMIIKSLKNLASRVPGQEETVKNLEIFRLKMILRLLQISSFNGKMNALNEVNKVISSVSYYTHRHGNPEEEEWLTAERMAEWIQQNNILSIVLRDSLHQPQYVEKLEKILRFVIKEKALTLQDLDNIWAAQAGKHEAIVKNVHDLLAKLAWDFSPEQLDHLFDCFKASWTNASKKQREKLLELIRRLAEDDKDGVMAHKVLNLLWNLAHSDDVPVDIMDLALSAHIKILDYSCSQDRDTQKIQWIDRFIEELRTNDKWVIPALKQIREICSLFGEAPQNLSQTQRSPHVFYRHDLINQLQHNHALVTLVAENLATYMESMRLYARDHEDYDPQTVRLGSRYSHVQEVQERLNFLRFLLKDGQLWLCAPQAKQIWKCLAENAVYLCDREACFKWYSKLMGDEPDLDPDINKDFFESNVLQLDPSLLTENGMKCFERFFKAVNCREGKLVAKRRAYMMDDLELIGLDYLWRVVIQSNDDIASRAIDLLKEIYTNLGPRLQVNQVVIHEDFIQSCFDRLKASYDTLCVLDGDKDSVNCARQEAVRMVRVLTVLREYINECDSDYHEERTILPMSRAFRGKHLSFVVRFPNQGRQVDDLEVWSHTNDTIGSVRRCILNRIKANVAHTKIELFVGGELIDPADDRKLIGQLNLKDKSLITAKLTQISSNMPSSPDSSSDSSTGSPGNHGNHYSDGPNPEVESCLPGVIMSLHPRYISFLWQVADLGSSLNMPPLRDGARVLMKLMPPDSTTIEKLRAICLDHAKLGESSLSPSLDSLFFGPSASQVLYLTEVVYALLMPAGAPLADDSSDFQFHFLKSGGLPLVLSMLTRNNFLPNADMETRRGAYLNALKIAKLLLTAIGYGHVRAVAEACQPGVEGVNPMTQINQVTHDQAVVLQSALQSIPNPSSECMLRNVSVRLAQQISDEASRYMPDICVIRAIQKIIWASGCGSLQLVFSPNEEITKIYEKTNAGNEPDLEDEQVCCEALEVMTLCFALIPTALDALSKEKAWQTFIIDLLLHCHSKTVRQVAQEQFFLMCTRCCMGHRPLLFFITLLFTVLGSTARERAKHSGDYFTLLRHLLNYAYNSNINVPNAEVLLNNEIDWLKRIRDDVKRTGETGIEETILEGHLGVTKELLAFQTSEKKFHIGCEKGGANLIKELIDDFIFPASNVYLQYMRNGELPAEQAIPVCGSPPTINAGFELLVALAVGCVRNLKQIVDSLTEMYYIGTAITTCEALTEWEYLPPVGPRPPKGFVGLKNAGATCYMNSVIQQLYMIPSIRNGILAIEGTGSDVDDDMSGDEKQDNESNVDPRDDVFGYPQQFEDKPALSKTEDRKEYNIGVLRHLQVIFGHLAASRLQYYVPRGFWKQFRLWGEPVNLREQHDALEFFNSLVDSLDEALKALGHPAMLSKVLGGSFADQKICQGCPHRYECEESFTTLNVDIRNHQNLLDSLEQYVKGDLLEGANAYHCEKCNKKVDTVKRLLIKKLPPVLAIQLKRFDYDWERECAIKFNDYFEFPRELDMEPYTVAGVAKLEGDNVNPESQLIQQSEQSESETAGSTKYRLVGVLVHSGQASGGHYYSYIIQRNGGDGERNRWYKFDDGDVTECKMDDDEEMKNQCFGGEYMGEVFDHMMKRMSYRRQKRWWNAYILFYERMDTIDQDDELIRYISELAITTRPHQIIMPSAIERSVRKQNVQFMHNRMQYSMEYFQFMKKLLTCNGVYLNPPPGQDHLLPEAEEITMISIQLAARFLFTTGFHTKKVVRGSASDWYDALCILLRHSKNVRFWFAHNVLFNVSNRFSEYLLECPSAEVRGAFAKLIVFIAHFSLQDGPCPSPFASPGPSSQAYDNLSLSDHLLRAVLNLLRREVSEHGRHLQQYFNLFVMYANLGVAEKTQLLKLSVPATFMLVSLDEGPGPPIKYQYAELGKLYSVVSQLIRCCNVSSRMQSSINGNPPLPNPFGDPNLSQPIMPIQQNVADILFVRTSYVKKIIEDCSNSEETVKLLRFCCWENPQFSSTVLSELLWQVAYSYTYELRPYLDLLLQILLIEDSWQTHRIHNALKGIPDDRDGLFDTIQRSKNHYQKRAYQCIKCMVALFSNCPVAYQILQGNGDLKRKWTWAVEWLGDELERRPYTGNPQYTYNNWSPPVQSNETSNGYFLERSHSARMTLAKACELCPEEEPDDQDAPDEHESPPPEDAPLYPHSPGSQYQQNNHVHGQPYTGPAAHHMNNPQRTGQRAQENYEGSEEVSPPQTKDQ

CC(NC(=O)CCl)c1csc(-c2ccccc2)n1.Cl (stereo not given)
inactive: [1] -0.201 | [2] -0.41 | [3] 0.0356 | [4] -0.587 | [5] -0.0456 | [6] 0.348 | [7] -0.457 | [8] -0.318 | [9] -0.619 | [10] -0.213
